Measurements as given in the supplement of paper PMC10849652.
Of roughly 7,900 targets only a part is listed; those with a hit were picked by preference. About 0.6% of all pairs of compound and target were hits. Unmarked numbers belong to inactive results.

Columns and labels:
Test in all cases: log2 fold change, soluble protein after heating vs DMSO (PISA); higher = thermal stabilisation; K562 cells, 10 uM, 30 min; active = over 0.2 and 3.5 SD of the protein, either way, in both replicates (recomputed)
[1] = compound: COC1=CC=C(C=C1)CN2C=CC3=C2C=C(C=C3)C(=O)NO
Outline: (§1)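 Soluble protein was quantified by TMTpro 16plex LC-MS/MS after channel sums were equalised. It was obtained as the supernatant after 21,000xg for 90 min from pooled aliquots of K562 cells (2×10^6 cells/mL, 10 μM compound, 30 min) heated for 3 min across 48°C-58°C and extracted in PBS with 0.5% NP-40 at 4°C. Thermal stability values are relative to control samples and come from duplicates. They are given as log2 fold changes.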

filanesib = compound: CON(C)C(=O)N1N=C(c2cc(F)ccc2F)S[C@@]1(CCCN)c1ccccc1 [filanesib]
Outline: as §1

zotarolimus = compound: CO[C@H]1C[C@@H]2CC[C@@H](C)[C@@](O)(O2)C(=O)C(=O)N2CCCC[C@H]2C(=O)O[C@H]([C@H](C)C[C@@H]2CC[C@H](n3cnnn3)[C@H](OC)C2)CC(=O)[C@H](C)/C=C(\C)[C@@H](O)[C@@H](OC)C(=O)[C@H](C)C[C@H](C)/C=C/C=C/C=C/1C [zotarolimus]
Outline: as §1

idasanutlin = compound: COc1cc(C(=O)O)ccc1NC(=O)[C@@H]1N[C@@H](CC(C)(C)C)[C@](C#N)(c2ccc(Cl)cc2F)[C@H]1c1cccc(Cl)c1F [idasanutlin]
Outline: as §1

alisertib = compound: COc1cc(Nc2ncc3c(n2)-c2ccc(Cl)cc2C(c2c(F)cccc2OC)=NC3)ccc1C(=O)O [alisertib]
Outline: as §1

[2] = compound: COc1cc2nc(-c3cc(F)ccc3O)nc(N[C@@H]3CNC[C@H]3C(C)(C)O)c2cc1OC
Outline: as §1

gefitinib = compound: COc1cc2ncnc(Nc3ccc(F)c(Cl)c3)c2cc1OCCCN1CCOCC1 [gefitinib]
Outline: as §1

[3] = compound: COc1cccc2cc(-c3nc([C@H]4CC[C@H](C(=O)O)CC4)n4ncnc(N)c34)[nH]c12
Outline: as §1

lapatinib = compound: CS(=O)(=O)CCNCc1ccc(-c2ccc3ncnc(Nc4ccc(OCc5cccc(F)c5)c(Cl)c4)c3c2)o1 [lapatinib]
Outline: as §1

pictilisib = compound: CS(=O)(=O)N1CCN(Cc2cc3nc(-c4cccc5[nH]ncc45)nc(N4CCOCC4)c3s2)CC1 [pictilisib]
Outline: as §1

[4] = compound: CS(=O)(=O)c1ccc(-c2cnc(N)c(C(=O)Nc3ccccc3)n2)cc1
Outline: as §1

crizotinib = compound: C[C@@H](Oc1cc(-c2cnn(C3CCNCC3)c2)cnc1N)c1c(Cl)ccc(F)c1Cl [crizotinib]
Outline: as §1

[5] = compound: C[C@@H]1COCCN1C2=NC(=NC(=C2)C3(CC3)S(=O)(=O)C)C4=C5C=CNC5=CC=C4
Outline: as §1

[6] = compound: C[C@H](C1=CC=C(C=C1)C(=O)NC2=C3C=CNC3=NC=C2)N
Outline: as §1

duvelisib = compound: C[C@H](Nc1ncnc2nc[nH]c12)c1cc2cccc(Cl)c2c(=O)n1-c1ccccc1 [duvelisib]
Outline: as §1

gandotinib = compound: Cc1cc(Nc2cc(CN3CCOCC3)c3nc(C)c(Cc4ccc(Cl)cc4F)n3n2)n[nH]1 [gandotinib]
Outline: as §1

tozasertib = compound: Cc1cc(Nc2cc(N3CCN(C)CC3)nc(Sc3ccc(NC(=O)C4CC4)cc3)n2)n[nH]1 [tozasertib]
Outline: as §1

[7] = compound: Cc1cc(SCc2sc(-c3ccc(C(F)(F)F)cc3)nc2C)ccc1OCC(=O)O
Outline: as §1

doramapimod = compound: Cc1ccc(-n2nc(C(C)(C)C)cc2NC(=O)Nc2ccc(OCCN3CCOCC3)c3ccccc23)cc1 [doramapimod]
Outline: as §1

ispinesib = compound: Cc1ccc(C(=O)N(CCCN)[C@@H](c2nc3cc(Cl)ccc3c(=O)n2Cc2ccccc2)C(C)C)cc1 [ispinesib]
Outline: as §1

UniProt O94973, sequence (O94973 whole entry, looked up): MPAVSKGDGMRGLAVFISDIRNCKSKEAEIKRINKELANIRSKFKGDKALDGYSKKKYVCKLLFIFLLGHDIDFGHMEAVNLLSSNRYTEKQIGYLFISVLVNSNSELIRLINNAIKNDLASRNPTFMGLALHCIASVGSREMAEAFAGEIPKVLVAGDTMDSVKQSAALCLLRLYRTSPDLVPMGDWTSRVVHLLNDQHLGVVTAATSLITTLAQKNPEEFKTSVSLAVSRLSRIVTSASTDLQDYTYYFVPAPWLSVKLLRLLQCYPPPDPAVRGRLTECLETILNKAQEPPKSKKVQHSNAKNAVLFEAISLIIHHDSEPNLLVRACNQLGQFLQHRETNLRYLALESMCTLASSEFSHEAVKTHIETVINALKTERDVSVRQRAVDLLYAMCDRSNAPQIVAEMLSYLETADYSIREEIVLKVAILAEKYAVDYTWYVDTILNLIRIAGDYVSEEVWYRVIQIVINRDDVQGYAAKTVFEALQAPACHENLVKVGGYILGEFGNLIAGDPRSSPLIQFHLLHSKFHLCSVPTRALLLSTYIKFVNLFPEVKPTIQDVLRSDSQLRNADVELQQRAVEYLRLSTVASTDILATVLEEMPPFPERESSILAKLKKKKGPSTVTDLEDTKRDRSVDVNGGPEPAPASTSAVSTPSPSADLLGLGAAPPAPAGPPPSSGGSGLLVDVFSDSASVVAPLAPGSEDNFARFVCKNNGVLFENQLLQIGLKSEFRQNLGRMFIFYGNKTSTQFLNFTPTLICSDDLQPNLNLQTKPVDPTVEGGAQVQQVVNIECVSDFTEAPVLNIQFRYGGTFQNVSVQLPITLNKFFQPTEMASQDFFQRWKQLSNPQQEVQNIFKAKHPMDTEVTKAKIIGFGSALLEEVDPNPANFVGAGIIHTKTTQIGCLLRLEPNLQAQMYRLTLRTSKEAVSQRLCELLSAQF
UniProt P36405, sequence (P36405 whole entry, looked up): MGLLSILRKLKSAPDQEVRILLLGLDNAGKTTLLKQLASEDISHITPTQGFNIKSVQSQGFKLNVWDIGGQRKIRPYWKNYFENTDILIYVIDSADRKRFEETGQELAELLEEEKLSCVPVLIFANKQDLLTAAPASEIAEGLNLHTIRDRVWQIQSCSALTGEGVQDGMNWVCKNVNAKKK
UniProt O60566, sequence (O60566 whole entry, looked up): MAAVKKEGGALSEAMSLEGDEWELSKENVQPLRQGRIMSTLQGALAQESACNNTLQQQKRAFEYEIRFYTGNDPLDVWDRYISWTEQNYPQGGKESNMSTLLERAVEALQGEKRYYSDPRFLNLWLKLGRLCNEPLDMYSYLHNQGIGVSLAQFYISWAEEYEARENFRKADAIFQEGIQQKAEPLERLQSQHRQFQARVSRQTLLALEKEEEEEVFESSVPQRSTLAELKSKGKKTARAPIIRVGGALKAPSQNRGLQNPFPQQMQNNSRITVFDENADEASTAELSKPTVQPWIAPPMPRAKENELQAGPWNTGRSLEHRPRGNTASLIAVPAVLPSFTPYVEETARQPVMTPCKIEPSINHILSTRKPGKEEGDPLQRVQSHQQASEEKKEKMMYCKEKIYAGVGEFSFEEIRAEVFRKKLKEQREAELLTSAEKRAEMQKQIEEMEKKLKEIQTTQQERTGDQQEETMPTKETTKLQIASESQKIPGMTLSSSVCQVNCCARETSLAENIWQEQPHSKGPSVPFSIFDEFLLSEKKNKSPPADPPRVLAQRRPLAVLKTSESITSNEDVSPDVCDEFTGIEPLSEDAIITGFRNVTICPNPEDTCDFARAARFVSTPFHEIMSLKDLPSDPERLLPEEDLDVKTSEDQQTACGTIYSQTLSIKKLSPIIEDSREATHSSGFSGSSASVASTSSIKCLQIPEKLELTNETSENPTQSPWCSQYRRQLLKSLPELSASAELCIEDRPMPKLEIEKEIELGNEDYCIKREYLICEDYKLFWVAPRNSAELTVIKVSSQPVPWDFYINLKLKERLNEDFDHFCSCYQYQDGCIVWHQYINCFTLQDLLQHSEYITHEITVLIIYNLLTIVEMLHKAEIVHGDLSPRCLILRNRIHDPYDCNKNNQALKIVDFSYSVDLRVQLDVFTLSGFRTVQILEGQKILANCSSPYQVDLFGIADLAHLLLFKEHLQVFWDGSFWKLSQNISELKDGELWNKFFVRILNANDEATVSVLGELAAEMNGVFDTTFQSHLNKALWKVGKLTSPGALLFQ
UniProt Q14137, sequence (Q14137 whole entry, looked up): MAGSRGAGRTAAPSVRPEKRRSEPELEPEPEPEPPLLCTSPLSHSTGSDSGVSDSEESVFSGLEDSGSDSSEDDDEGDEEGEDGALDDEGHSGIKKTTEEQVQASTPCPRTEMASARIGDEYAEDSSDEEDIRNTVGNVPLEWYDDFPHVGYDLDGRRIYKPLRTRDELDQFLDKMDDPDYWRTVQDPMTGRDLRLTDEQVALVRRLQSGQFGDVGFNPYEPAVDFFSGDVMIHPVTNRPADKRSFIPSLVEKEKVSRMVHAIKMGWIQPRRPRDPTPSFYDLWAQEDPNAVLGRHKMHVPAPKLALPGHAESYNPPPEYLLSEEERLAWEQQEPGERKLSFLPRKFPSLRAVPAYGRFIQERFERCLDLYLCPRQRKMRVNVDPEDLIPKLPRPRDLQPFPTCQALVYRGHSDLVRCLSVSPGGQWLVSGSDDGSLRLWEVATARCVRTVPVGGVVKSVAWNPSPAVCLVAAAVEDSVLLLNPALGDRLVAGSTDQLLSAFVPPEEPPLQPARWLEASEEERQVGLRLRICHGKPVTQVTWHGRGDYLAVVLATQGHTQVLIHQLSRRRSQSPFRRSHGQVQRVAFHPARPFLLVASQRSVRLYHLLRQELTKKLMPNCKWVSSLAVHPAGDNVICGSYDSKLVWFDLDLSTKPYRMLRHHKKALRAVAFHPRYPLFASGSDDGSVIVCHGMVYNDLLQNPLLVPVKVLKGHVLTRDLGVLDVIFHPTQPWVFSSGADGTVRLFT
UniProt Q9Y679, sequence (Q9Y679 whole entry, looked up): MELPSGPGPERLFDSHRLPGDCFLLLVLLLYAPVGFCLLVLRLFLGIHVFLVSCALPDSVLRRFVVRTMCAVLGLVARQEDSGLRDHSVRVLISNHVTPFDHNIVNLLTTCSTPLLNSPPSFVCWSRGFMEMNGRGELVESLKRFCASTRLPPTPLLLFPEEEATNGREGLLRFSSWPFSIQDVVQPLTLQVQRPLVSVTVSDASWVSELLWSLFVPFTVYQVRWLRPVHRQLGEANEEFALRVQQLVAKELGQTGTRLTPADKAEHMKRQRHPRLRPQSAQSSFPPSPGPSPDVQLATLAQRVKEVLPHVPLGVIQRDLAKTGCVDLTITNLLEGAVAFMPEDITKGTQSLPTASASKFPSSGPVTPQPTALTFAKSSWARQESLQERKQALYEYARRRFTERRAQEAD
UniProt P11310, sequence (P11310 whole entry, looked up): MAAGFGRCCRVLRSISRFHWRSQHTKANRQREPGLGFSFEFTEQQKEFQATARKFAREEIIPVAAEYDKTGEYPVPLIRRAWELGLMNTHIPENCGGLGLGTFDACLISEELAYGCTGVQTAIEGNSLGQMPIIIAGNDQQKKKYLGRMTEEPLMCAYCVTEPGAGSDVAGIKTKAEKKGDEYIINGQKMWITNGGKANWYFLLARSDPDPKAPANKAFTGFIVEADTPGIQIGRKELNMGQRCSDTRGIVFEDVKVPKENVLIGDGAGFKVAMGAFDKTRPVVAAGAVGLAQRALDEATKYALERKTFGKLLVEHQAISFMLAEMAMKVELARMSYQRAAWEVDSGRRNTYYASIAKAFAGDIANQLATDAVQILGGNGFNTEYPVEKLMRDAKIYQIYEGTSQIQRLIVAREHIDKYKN
UniProt Q9NSY1, sequence (Q9NSY1 whole entry, looked up): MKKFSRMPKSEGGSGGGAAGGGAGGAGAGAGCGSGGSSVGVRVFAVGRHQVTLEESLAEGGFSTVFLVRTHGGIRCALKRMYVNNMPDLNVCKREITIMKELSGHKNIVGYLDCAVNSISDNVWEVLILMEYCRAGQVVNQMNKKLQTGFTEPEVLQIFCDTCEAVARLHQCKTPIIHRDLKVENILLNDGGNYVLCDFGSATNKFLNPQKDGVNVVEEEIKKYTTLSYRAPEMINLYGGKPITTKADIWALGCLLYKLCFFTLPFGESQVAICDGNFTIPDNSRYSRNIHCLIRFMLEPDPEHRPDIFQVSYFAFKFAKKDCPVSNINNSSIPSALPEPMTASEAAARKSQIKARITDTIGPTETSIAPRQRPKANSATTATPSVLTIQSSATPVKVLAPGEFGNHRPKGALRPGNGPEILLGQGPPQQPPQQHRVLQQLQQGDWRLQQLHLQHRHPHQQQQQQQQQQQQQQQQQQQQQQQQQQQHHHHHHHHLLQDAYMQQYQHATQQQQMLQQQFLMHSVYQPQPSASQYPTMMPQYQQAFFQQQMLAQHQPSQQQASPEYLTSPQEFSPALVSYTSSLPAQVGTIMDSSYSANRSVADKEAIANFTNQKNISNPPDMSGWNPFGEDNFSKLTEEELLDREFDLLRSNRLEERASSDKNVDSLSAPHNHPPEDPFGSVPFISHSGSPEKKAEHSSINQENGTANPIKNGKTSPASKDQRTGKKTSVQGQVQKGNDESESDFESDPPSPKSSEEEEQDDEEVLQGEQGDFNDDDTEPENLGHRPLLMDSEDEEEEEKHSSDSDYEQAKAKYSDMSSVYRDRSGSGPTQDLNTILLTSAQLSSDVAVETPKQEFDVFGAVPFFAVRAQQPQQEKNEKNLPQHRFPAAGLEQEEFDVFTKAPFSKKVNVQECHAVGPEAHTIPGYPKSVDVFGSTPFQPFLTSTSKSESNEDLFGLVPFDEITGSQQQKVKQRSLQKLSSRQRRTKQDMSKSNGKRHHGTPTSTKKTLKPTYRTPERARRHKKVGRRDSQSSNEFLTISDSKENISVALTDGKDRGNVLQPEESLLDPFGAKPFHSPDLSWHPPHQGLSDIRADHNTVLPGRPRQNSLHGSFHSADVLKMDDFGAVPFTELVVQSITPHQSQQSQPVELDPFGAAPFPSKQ

Row | Target | log2 fold change [1] | log2 fold change (filanesib) | log2 fold change (zotarolimus) | log2 fold change (idasanutlin) | log2 fold change (alisertib) | log2 fold change [2] | log2 fold change (gefitinib) | log2 fold change [3] | log2 fold change (lapatinib) | log2 fold change (pictilisib) | log2 fold change [4] | log2 fold change (crizotinib) | log2 fold change [5] | log2 fold change [6] | log2 fold change (duvelisib) | log2 fold change (gandotinib) | log2 fold change (tozasertib) | log2 fold change [7] | log2 fold change (doramapimod) | log2 fold change (ispinesib)
1 | BLOC1S3 (UniProt Q6QNY0) | -0.013 | -0.066 | -0.014 | -0.149 | 0.005 | -0.018 | 0.048 | 0.058 | -0.007 | 0.126 | -0.001 | 0.014 | 0.116 | 0.065 | 0.068 | -0.132 | -0.012 | -0.052 | -0.038 | 0.012
2 | BCLAF1 (UniProt Q9NYF8) | -0.107 | 0.103 | 0.068 | 0.127 | 0.074 | -0.215 | 0.01 | 0.033 | 0.101 | -0.109 | -0.002 | -0.06 | 0.089 | -0.438 (active) | 0.017 | -0.021 | 0.012 | -0.01 | 0.035 | 0.164
3 | BOP1 (UniProt Q14137) | -0.059 | 0.161 | 0.054 | 0.077 | -0.131 | -0.085 | 0.017 | -0.012 | -0.034 | 0 | -0.008 | 0.11 | -0.153 | 0.064 | -0.113 | 0.025 | 0.007 | 0.134 | -0.008 | -0.114
4 | ACADM isoform 2 (UniProt P11310) | 0.039 | -0.036 | 0.014 | -0.039 | -0.055 | 0.039 | 0.017 | 0.046 | 0.001 | 0.029 | 0.075 | 0.022 | 0.018 | -0.073 | 0.018 | 0.049 | -0.022 | -0.01 | -0.059 | 0.052
5 | BUB1B isoform 3 (UniProt O60566) | 0.038 | 0.103 | 0.014 | -0.014 | 0.005 | 0.001 | 0.032 | -0.098 | 0.006 | 0.065 | -0.015 | -0.108 | 0.013 | 0.083 | 0.011 | -0.207 | 0.119 | 0.057 | 0.047 | -0.072
6 | BMP2K (UniProt Q9NSY1) | 0.032 | -0.019 | 0.029 | -0.092 | 0 | 0.055 | 0.024 | 0.111 | 0.01 | 0.102 | 0.136 | 0.411 (active) | 0 | 0.402 (active) | -0.078 | 0.319 | 0.318 | -0.051 | 0.024 | -0.017
7 | BRD8 (UniProt Q9H0E9) | -0.013 | 0.064 | -0.029 | 0.08 | -0.061 | -0.032 | 0.005 | 0.017 | -0.009 | 0.103 | 0 | -0.021 | 0.018 | 0.06 | -0.009 | -0.013 | 0.046 | -0.054 | 0.023 | -0.022
8 | ARL3 (UniProt P36405) | 0 | -0.017 | -0.006 | -0.062 | -0.076 | -0.007 | -0.018 | 0.047 | -0.03 | 0.031 | 0.029 | 0.041 | 0.019 | -0.017 | 0.08 | 0.025 | 0.033 | -0.012 | -0.003 | 0.063
9 | AUP1 (UniProt Q9Y679) | -0.069 | -0.269 (active) | -0.014 | -0.022 | -0.013 | -0.163 | -0.034 | 0.022 | -0.007 | -0.059 | -0.032 | -0.123 | 0.071 | -0.015 | -0.05 | -0.181 | -0.012 | 0.06 | -0.033 | -0.41 (active)
10 | ARFIP1 (UniProt P53367) | 0.354 | -0.049 | -0.021 | 0.094 | 1.31 | 0.042 | -0.091 | -0.005 | -0.076 | -0.076 | 0.833 | -0.309 | 0.026 | -0.061 | 0.161 | -0.223 | -0.065 | 0.014 | 0 | -0.232
11 | ATAD1 (UniProt Q8NBU5) | 0.009 | -0.045 | 0.087 | -0.046 | -0.037 | -0.014 | 0.003 | -0.029 | 0.007 | 0.012 | 0.004 | 0.021 | -0.013 | 0.074 | -0.032 | 0.144 | -0.013 | 0.113 | -0.003 | -0.063
12 | AP2A2 isoform 2 (UniProt O94973) | 0.009 | 0.064 | 0.003 | 0.022 | -0.095 | 0.083 | 0.027 | 0 | 0.01 | -0.002 | 0.022 | -0.076 | -0.033 | -0.186 | 0.009 | -0.057 | -0.091 | -0.021 | 0.03 | 0.024
13 | ARL6IP6 (UniProt Q8N6S5) | -0.113 | -0.014 | -0.03 | -0.088 | 0.004 | -0.042 | -0.021 | 0.036 | 0.004 | 0.005 | 0.046 | -0.016 | 0.017 | -0.042 | -0.005 | -0.008 | -0.22 | -0.042 | 0.03 | 0.175
14 | ACSM3 (UniProt Q53FZ2) | 0.134 | -0.056 | 0.009 | -0.017 | -0.033 | 0.101 | -0.034 | 0.028 | -0.025 | 0.198 | -0.001 | -0.002 | 0.027 | -0.095 | -0.131 | -0.037 | -0.001 | 0.049 | 0.023 | 0.226
15 | ACP1 (UniProt P24666) | 0.008 | -0.047 | -0.039 | -0.078 | 0.029 | 0.056 | 0.003 | -0.086 | -0.073 | -0.062 | 0.077 | -0.063 | -0.033 | 0.165 | 0.021 | -0.083 | 0.108 | 0.324 | 0.141 | –
16 | ALG11 (UniProt Q2TAA5) | -0.018 | -0.038 | 0.036 | -0.051 | -0.075 | -0.003 | 0.206 | 0.026 | 0.005 | 0.032 | 0.142 | 0.007 | 0.103 | -0.04 | 0.059 | -0.129 | 0.036 | 0.015 | 0.038 | 0.029
